Measurements reported in PubChem BioAssay (NCATS).
Results filed as inconclusive are left out. The source made the active and inactive calls. Calls come from the whole dose curve; as a rule, active = well fitted inhibition curve with a large enough effect; inconclusive = small, poorly fitted or top-dose-only effect; inactive = flat fitted curve, though single readings scatter.

Columns and labels:
Experiment in all cases: qHTS profiling for inhibitors of Plasmodium falciparum proliferation (AID 504749); note: nearly all actives have a fitted effect of over 60% in size
Conditions in all cases: P. falciparum in erythrocytes, SYBR Green DNA, 72 h; series mostly up to 28.7 µM
[1] = tested on: CP335
Procedure, shortened: (§1)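 Three-day growth assay of blood-stage parasites in erythrocytes (0.3% parasitemia, 2.5% hematocrit) at 37 C, 5% CO2, quantified by SYBR Green DNA staining after overnight detergent lysis.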

[2] = tested on: DFO2036
Procedure, shortened: as §1

[3] = tested on: DIV14
Procedure, shortened: as §1

[4] = tested on: DIV17
Procedure, shortened: as §1

[5] = tested on: DIV30
Procedure, shortened: as §1

[6] = tested on: Dd2
Procedure, shortened: as §1

[7] = tested on: ECU
Procedure, shortened: as §1

[8] = tested on: FAB9
Procedure, shortened: as §1

[9] = tested on: GB4
Procedure, shortened: as §1

[10] = tested on: HB3
Procedure, shortened: as §1

[11] = tested on: ICS
Procedure, shortened: as §1

[12] = tested on: JCK
Procedure, shortened: as §1

[13] = tested on: N140
Procedure, shortened: as §1

[14] = tested on: P93_24
Procedure, shortened: as §1

[15] = tested on: P94_40
Procedure, shortened: as §1

[16] = tested on: PAD
Procedure, shortened: as §1

[17] = tested on: PC15
Procedure, shortened: as §1

[18] = tested on: PC26
Procedure, shortened: as §1

[19] = tested on: PC49
Procedure, shortened: as §1

[20] = tested on: SC27B
Procedure, shortened: as §1

Measured: Potency

O=C(NCCCN1CCOCC1)c1ccc(Cl)cc1
inactive: [1] | [2] | [3] | [4] | [5] | [6] | [7] | [8] | [9] | [10] | [11] | [12] | [13] | [14] | [15] | [16] | [17] | [18] | [19] | [20]

NC(N)=NCCN1CCCCCCC1
inactive: [1] | [2] | [3] | [4] | [5] | [6] | [7] | [8] | [9] | [10] | [11] | [12] | [13] | [14] | [15] | [16] | [17] | [18] | [19] | [20]

Cc1onc(-c2ccccc2)c1-c1ccc(S(N)(=O)=O)cc1
inactive: [1] | [2] | [3] | [4] | [5] | [6] | [7] | [8] | [9] | [10] | [11] | [12] | [13] | [14] | [15] | [16] | [17] | [18] | [19] | [20]

Cc1cccc(C)c1NC(=O)CC12CCCN1CCC2
inactive: [1] | [2] | [3] | [4] | [5] | [6] | [7] | [8] | [9] | [10] | [11] | [12] | [13] | [14] | [15] | [16] | [17] | [18] | [19] | [20]

O=C(NCN1CCOCC1)c1cnccn1
inactive: [1] | [2] | [3] | [4] | [5] | [6] | [7] | [8] | [9] | [10] | [11] | [12] | [13] | [14] | [15] | [16] | [17] | [18] | [19] | [20]

COC(=O)c1ccc(O)cc1
inactive: [1] | [2] | [3] | [4] | [5] | [6] | [7] | [8] | [9] | [10] | [11] | [12] | [13] | [14] | [15] | [16] | [17] | [18] | [19] | [20]

O=C(OOC(=O)c1ccccc1)c1ccccc1
inactive: [1] | [2] | [3] | [4] | [5] | [6] | [7] | [8] | [9] | [10] | [11] | [12] | [13] | [14] | [15] | [16] | [17] | [18] | [19] | [20]

Cc1c(NC(=O)c2cccnc2)c(=O)n(-c2ccccc2)n1C
inactive: [1] | [2] | [3] | [4] | [5] | [6] | [7] | [8] | [9] | [10] | [11] | [12] | [13] | [14] | [15] | [16] | [17] | [18] | [19] | [20]

CCN(CC)C(=O)c1cccc(C)c1
inactive: [1] | [2] | [3] | [4] | [5] | [6] | [7] | [8] | [9] | [10] | [11] | [12] | [13] | [14] | [15] | [16] | [17] | [18] | [19] | [20]

NNc1nnc(NN)c2ccccc12
inactive: [1] | [2] | [3] | [4] | [5] | [6] | [7] | [8] | [9] | [10] | [11] | [12] | [13] | [14] | [15] | [16] | [17] | [18] | [19] | [20]

COc1ccc(C(=O)N2CCN(CC(=O)N3CCOCC3)CC2)cc1
inactive: [1] | [2] | [3] | [4] | [5] | [6] | [7] | [8] | [9] | [10] | [11] | [12] | [13] | [14] | [15] | [16] | [17] | [18] | [19] | [20]

C[C@@H](N)C(=O)O
inactive: [1] | [2] | [3] | [4] | [5] | [6] | [7] | [8] | [9] | [10] | [11] | [12] | [13] | [14] | [15] | [16] | [17] | [18] | [19] | [20]

C=CCNC(N)=S
inactive: [1] | [2] | [3] | [4] | [5] | [6] | [7] | [8] | [9] | [10] | [11] | [12] | [13] | [14] | [15] | [16] | [17] | [18] | [19] | [20]

CCS(=O)(=O)CCn1c([N+](=O)[O-])cnc1C
inactive: [1] | [2] | [3] | [4] | [5] | [6] | [7] | [8] | [9] | [10] | [11] | [12] | [13] | [14] | [15] | [16] | [17] | [18] | [19] | [20]

O=C(CN1CCNCC1)NC1CCCCC1
inactive: [1] | [2] | [3] | [4] | [5] | [6] | [7] | [8] | [9] | [10] | [11] | [12] | [13] | [14] | [15] | [16] | [17] | [18] | [19] | [20]

CC(O)CCCCn1c(=O)c2c(ncn2C)n(C)c1=O (stereo not given)
inactive: [1] | [2] | [3] | [4] | [5] | [6] | [7] | [8] | [9] | [10] | [11] | [12] | [13] | [14] | [15] | [16] | [17] | [18] | [19] | [20]

O=c1[nH]c(=O)c2ccccc2o1
inactive: [1] | [2] | [3] | [4] | [5] | [6] | [7] | [8] | [9] | [10] | [11] | [12] | [13] | [14] | [15] | [16] | [17] | [18] | [19] | [20]

Cc1ccsc1C(=CCCN1CCC[C@@H](C(=O)O)C1)c1sccc1C
inactive: [1] | [2] | [3] | [4] | [5] | [6] | [7] | [8] | [9] | [10] | [11] | [12] | [13] | [14] | [15] | [16] | [17] | [18] | [19] | [20]

COc1ccc2cc(CCC(C)=O)ccc2c1
inactive: [1] | [2] | [3] | [4] | [5] | [6] | [7] | [8] | [9] | [10] | [11] | [12] | [13] | [14] | [15] | [16] | [17] | [18] | [19] | [20]

NC(N)=NS(=O)(=O)c1ccc(N)cc1
inactive: [1] | [2] | [3] | [4] | [5] | [6] | [7] | [8] | [9] | [10] | [11] | [12] | [13] | [14] | [15] | [16] | [17] | [18] | [19] | [20]

O=C(O)Cc1ccc(CCNS(=O)(=O)c2ccc(Cl)cc2)cc1
inactive: [1] | [2] | [3] | [4] | [5] | [6] | [7] | [8] | [9] | [10] | [11] | [12] | [13] | [14] | [15] | [16] | [17] | [18] | [19] | [20]

OCC(O)CS (stereo not given)
inactive: [1] | [2] | [3] | [4] | [5] | [6] | [7] | [8] | [9] | [10] | [11] | [12] | [13] | [14] | [15] | [16] | [17] | [18] | [19] | [20]

CCOc1ccc(C(=O)OCCN(CC)CC)cc1
inactive: [1] | [2] | [3] | [4] | [5] | [6] | [7] | [8] | [9] | [10] | [11] | [12] | [13] | [14] | [15] | [16] | [17] | [18] | [19] | [20]

C[C@@H]1CCC[C@H](C)N1
inactive: [1] | [2] | [3] | [4] | [5] | [6] | [7] | [8] | [9] | [10] | [11] | [12] | [13] | [14] | [15] | [16] | [17] | [18] | [19] | [20]

CC(C)c1cc2c(cc1S(=O)(=O)O)[C@@]1(C)CCC[C@@](C)(C(=O)O)[C@@H]1CC2
inactive: [1] | [2] | [3] | [4] | [5] | [6] | [7] | [8] | [9] | [10] | [11] | [12] | [13] | [14] | [15] | [16] | [17] | [18] | [19] | [20]

NCC1CCC(C(=O)Oc2ccc(CCC(=O)O)cc2)CC1 (stereo not given)
inactive: [1] | [2] | [3] | [4] | [5] | [6] | [7] | [8] | [9] | [10] | [11] | [12] | [13] | [14] | [15] | [16] | [17] | [18] | [19] | [20]

O=C1c2cccc(O)c2C(=O)c2c(O)cccc21
inactive: [1] | [2] | [3] | [4] | [5] | [6] | [7] | [8] | [9] | [10] | [11] | [12] | [13] | [14] | [15] | [16] | [17] | [18] | [19] | [20]

c1ccc2[nH]ccc2c1
inactive: [1] | [2] | [3] | [4] | [5] | [6] | [7] | [8] | [9] | [10] | [11] | [12] | [13] | [14] | [15] | [16] | [17] | [18] | [19] | [20]

CNCc1ccccc1
inactive: [1] | [2] | [3] | [4] | [5] | [6] | [7] | [8] | [9] | [10] | [11] | [12] | [13] | [14] | [15] | [16] | [17] | [18] | [19] | [20]
